This note sets out measurements from PubChem BioAssay (EPA / NIEHS).

Inconclusive results are not listed. Activity calls are given as the source filed them. The calls were made as follows: active = hit-call score of the fitted dose curve at least 0.9, where 1 is the maximum; inconclusive = response in the unintended direction; inactive = score below 0.9.

Chain of bovine Estrogen Receptor (ER), ESR1 (gene 407238) (P49884 whole entry, looked up): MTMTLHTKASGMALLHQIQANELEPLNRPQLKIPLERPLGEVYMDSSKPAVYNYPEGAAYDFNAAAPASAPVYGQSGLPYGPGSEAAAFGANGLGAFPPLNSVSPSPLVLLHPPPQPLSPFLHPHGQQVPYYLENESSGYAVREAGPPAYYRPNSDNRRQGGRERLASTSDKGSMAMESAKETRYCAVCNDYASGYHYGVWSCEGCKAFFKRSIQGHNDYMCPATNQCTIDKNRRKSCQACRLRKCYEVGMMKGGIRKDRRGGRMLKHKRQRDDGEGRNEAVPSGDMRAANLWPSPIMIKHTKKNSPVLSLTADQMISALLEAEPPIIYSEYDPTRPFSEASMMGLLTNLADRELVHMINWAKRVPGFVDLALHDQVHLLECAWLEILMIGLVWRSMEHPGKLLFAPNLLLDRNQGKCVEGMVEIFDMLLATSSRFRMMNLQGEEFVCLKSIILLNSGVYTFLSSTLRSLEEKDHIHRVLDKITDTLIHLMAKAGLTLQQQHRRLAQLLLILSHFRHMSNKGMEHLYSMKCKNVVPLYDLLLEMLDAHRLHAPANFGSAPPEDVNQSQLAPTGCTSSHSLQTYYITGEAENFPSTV
Chain of rat Peripheral-type Benzodiazepine Receptor (PBR), Tspo (gene 24230) (P16257 whole entry, looked up): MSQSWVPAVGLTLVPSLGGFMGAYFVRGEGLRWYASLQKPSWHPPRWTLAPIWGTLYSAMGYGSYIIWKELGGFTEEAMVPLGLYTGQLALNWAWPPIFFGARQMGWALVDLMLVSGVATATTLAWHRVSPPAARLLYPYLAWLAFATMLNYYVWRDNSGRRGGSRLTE
Chain of human Peripheral-type Benzodiazepine Receptor (PBR), TSPO (gene 706) (P30536 whole entry, looked up): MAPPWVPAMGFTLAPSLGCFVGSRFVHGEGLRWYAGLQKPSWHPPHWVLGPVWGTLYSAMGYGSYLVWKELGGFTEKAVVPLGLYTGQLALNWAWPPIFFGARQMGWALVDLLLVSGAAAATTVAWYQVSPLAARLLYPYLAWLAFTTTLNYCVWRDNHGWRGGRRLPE

For the first experiment, the target named is human Peripheral-type Benzodiazepine Receptor (PBR), TSPO (gene 706) (UniProt P30536). The experiment is described as follows: NVS_MP_hPBR: NovaScreen (NVS) Membrane Protein Assay for human Peripheral-type Benzodiazepine Receptor (PBR) (AID 2283331).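 Also: hits reduce radioligand binding relative to DMSO baseline.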 In outline:
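Human colonic cell membranes were incubated with test chemical for 1 hour; radioligand binding was measured by filter-based scintillation counting. Primary screen ran in duplicate at 25 uM, with actives followed in concentration series; loss of signal versus DMSO baseline.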
In the case of `CCCCC/C=C\C/C=C\CCCCCCCC(=O)O`, the AC50 was 5.35 µM (active).

Consider `O=C(Oc1ccccc1)c1ccccc1C(=O)Oc1ccccc1`, for which the AC50 was 1.78 µM (active).

As to `C=CCOC(=O)c1ccc(C(=O)OCC=C)c(C(=O)OCC=C)c1`, the AC50 was 9.19 µM (active).

Consider `CCOC(=O)C1=NOC(c2ccccc2)(c2ccccc2)C1`, for which the AC50 is 8.19 µM (active).

`COc1ccc(-c2coc3cc(O)cc(O)c3c2=O)cc1`: the concentration at half-maximal activity (AC50) was 0.293 µM (active).

With `O=C(O)c1cc(O)c2ccccc2c1O`, the AC50 was 18 µM (active).

As for `CC(Cl)COP(=O)(OCC(C)Cl)OCC(C)Cl` (configuration not stated), the AC50 was 25 µM (active).

In the case of `CCCCCCCOC(=O)c1ccc(O)cc1`, the AC50 is 2.98 µM (active).

Take `CCCCNS(=O)(=O)c1ccc(C)cc1`: the AC50 was 7.96 µM (active).

Another experiment addresses rat Peripheral-type Benzodiazepine Receptor (PBR), Tspo (gene 24230) (UniProt P16257). The experiment in a line: NVS_MP_rPBR: NovaScreen (NVS) Membrane Protein Assay for rat Peripheral-type Benzodiazepine Receptor (PBR) (AID 2283335). In outline: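 Radioligand displacement, rat kidney membrane prep, 1 h exposure, filter-based scintillation read; DMSO baseline, loss-of-signal scored. Primary screen at 25 uM in duplicate, actives followed up in concentration series.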
`CCCCC/C=C\C/C=C\CCCCCCCC(=O)O`: the AC50 was 5.8 µM (active).

As for `O=C(Oc1ccccc1)c1ccccc1C(=O)Oc1ccccc1`, the AC50 is 30.9 µM (active).

In the case of `CCOC(=O)C1=NOC(c2ccccc2)(c2ccccc2)C1`, the outcome was inactive.

Consider `O=C(O)c1cc(O)c2ccccc2c1O`, for which the AC50 was 13.6 µM (active).

In the case of `N#Cc1ccc(C(c2ccc(C#N)cc2)n2cncn2)cc1`, the concentration at half-maximal activity (AC50) is 6.92 µM (active).

For `CC(Cl)COP(=O)(OCC(C)Cl)OCC(C)Cl` (configuration not stated), the AC50 was 13.4 µM (active).

In the case of `CCCCCCCOC(=O)c1ccc(O)cc1`, the result was inactive.

As for `CCCCNS(=O)(=O)c1ccc(C)cc1`, the AC50 was 1.72 µM (active).

Consider `O=c1c(O)c(-c2ccc(O)cc2O)oc2cc(O)cc(O)c12`, for which the result was inactive.

The next experiment has as its target bovine Estrogen Receptor (ER), ESR1 (gene 407238) (UniProt P49884). The experiment in a line: NVS_NR_bER: NovaScreen (NVS) Nuclear Receptor Binding Assay for bovine Estrogen Receptor (ER) (AID 2283345).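 Also: actives lower the bound radioligand count which means they displace the ER ligand.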 Put shortly:
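Bovine uterine membranes; tritiated or iodinated radioligand; competitive displacement; 18 h; scintillation read; DMSO negative control; 25 uM duplicates, then concentration series for actives.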
For the compound `c1ccc(Nc2cccc3ccccc23)cc1`, the compound was called inactive.

With `Nc1ccc(O)c([N+](=O)[O-])c1`, the call was inactive.

Consider `CCCCC/C=C\C/C=C\CCCCCCCC(=O)O`, for which the compound was classed as inactive.

For the compound `CCCCCCCCCCCCCCCCCCOS(=O)(=O)O`, the compound was classed as inactive.

As to `O=C(O)C1CCC(C(=O)O)CC1` (configuration not stated), the compound was called inactive.

For `CC(C)c1ccc(O)c(C(C)C)c1`, the call was inactive.

For the compound `C=CCCCCCCCCC=O`, the compound was classed as inactive.

Consider `CC(=O)OCc1ccccc1`, for which the compound was classed as inactive.

Consider `O=S(=O)(O)c1ccc(Nc2nc(Nc3ccc(C=Cc4ccc(Nc5nc(Nc6ccc(S(=O)(=O)O)cc6)nc(N(CCO)CCO)n5)cc4S(=O)(=O)O)c(S(=O)(=O)O)c3)nc(N(CCO)CCO)n2)cc1`, for which the compound was classed as inactive.

`O=C(Nc1ccccc1)c1cc(Cl)ccc1O`: the result was inactive.

As for `COc1ccc(-c2coc3cc(O)cc(O)c3c2=O)cc1`, the AC50 was 14.6 µM (active).

On to `O=C(O)c1cc(O)c2ccccc2c1O`, for which the call was inactive.

Consider `C[Si](C)(C)N[Si](C)(C)C`, for which the compound was called inactive.

Take `C=CC(=O)OCCCCCCOC(=O)C=C`: the result was inactive.

As for `CC(C)=CCCC(C)=CC#N`, the outcome was inactive.

Consider `C=C(C)C(=O)OCC(O)COc1ccc(C(C)(C)c2ccc(OCC(O)COC(=O)C(=C)C)cc2)cc1` (configuration not stated), for which the compound was classed as inactive.

As for `C=CC(=O)OCC(C)OCC(C)OCC(C)OC(=O)C=C` (configuration not stated), the result was inactive.

On to `CC(C)(C)C1CCC(=O)CC1`, for which the AC50 is 25 µM (active).

`C=C[Si](OCCOC)(OCCOC)OCCOC`: the outcome was inactive.

As for `N#Cc1ccc(C2CCCc3cncn32)cc1` (configuration not stated), the compound was classed as inactive.

For the compound `CCCCCCCOC(=O)c1ccc(O)cc1`, the AC50 is 13.2 µM (active).

`CCCCCCCCCCCCc1ccc(O)cc1`: the AC50 is 10.7 µM (active).

For the compound `O=c1c(O)c(-c2ccc(O)cc2O)oc2cc(O)cc(O)c12`, the result was inactive.

Turning to `CC(C)(c1ccccc1)c1ccc(Nc2ccc(C(C)(C)c3ccccc3)cc2)cc1`, the outcome was inactive.

What is called AC50 is the concentration at which the activity in the assay is half-maximal.
